Among the data in PubChem BioAssay (NCATS) are Potency values, retold here.

Records with an inconclusive call do not appear. The source made the active and inactive calls. Calls follow the shape of the dose curve; as a rule, active = well fitted inhibition curve with a large enough effect; inconclusive = small, poorly fitted or top-dose-only effect; inactive = flat fitted curve, though single readings scatter.

What all share (test): qHTS profiling for inhibitors of Plasmodium falciparum proliferation (AID 504749); also: nearly all actives have a fitted effect of over 60% in size
Settings in all cases: P. falciparum in erythrocytes, SYBR Green DNA, 72 h; series mostly up to 28.7 µM
For orientation: qHTS replaces the single test concentration by a dilution series.

For one test, the system named is CP297. The gist of the method:
(§1)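 Three-day growth assay of blood-stage parasites in erythrocytes (0.3% parasitemia, 2.5% hematocrit) at 37 C, 5% CO2, quantified by SYBR Green DNA staining after overnight detergent lysis.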

For the next test, the system named is CP305. Put shortly:
as §1

The test system of a further test is CP315. Put shortly:
as §1

The test system of the next test is DFO2036. Put shortly:
as §1

Another test relates to DIV30. The gist of the method:
as §1

The next test relates to ECU. The gist of the method:
as §1

The next test has as its system FAB9. The gist of the method: as §1
In another test the test system is HB3. The gist of the method:
as §1

The subject of a further test is ICS. The gist of the method:
as §1

Another test deals with JCK. Put shortly:
as §1

Another test deals with CP335. Put shortly: as §1
In another test the test system is Dd2. The gist of the method:
as §1

The next test concerns P93_24. The gist of the method: as §1
A further test deals with CP329. Put shortly: as §1
The next test relates to DIV14. The gist of the method: as §1
Another test deals with DIV17. Put shortly: as §1
In a further test the test system is N140. The gist of the method:
as §1

Another test concerns GB4. Put shortly: as §1
The test system of the next test is CP325. The gist of the method:
as §1
Potency is read from the fitted curve at half-maximal effect.

Turning to `CN1CCN(C(c2ccccc2)c2ccccc2)CC1`, the Potency result with CP297, in the test on CP305, in the test on CP315, in the test on DFO2036, in the test with DIV30 and with ECU was “inactive” throughout. The Potency result in the test on FAB9, with HB3, in the test on ICS and in the test on JCK was “inactive” in each case.

Consider `O=C(N/N=C/c1ccccc1O)c1ccncc1`, for which the Potency entry with CP297, in the test with FAB9 and in the test on JCK was “inactive” in each case. Moreover, the Potency in the test with CP335 is 6.01 µM (active); in the test with DFO2036, 7.94 µM (active); in the test with Dd2, 11.2 µM (active); in the test on ICS, 3.55 µM (active); in the test on P93_24 it was 10 µM (active).

As for `NC(CS)C(=O)O` (configuration not stated), the Potency result in the test on CP315 and in the test on CP329 was “inactive” throughout. Also, the Potency with DFO2036 was 12.6 µM (active); in the test on DIV14, 6.75 µM (active); with DIV17, 9.53 µM (active); in the test with DIV30 it was 16.9 µM (active); in the test with HB3, 8.91 µM (active); in the test on ICS it was 2 µM (active). The Potency is 11.2 µM (active) in the test on N140 and 10 µM (active) in the test on P93_24.

As to `CCCOC(C(=O)OC1CCN(C)CC1)(c1ccccc1)c1ccccc1`, the Potency entry in the test on CP297, in the test on CP315, in the test on CP329, in the test on DFO2036 and in the test with FAB9 was “inactive” throughout. The Potency with DIV14 was 7.57 µM (active); in the test with DIV17 it was 7.57 µM (active); in the test on Dd2, 12.6 µM (active); with ECU, 10 µM (active); in the test on ICS it was 7.94 µM (active).

On to `NC(=O)C(=O)N/N=C/c1ccc([N+](=O)[O-])o1`, for which, in the test with CP329, the Potency was 15.1 µM (active). In addition, the Potency entry in the test on CP335, in the test on DFO2036, in the test with Dd2, in the test with ECU, in the test with FAB9 and with HB3 was “inactive” throughout. Moreover, the Potency entry in the test on ICS, in the test on JCK, in the test on N140 and in the test with P93_24 was “inactive” each time.

As for `Oc1c(I)cc(I)c2cccnc12`, the Potency result in the test with DIV14, with ECU, in the test with FAB9 and with JCK was “inactive” throughout.

Consider `CNCCC=C1c2ccccc2CCc2ccccc21`, for which the Potency result with CP315, with FAB9 and in the test with HB3 was “inactive” in each case. In addition, the Potency is 2.13 µM (active) in the test on DIV14; 3.79 µM (active) in the test on DIV17; 8.91 µM (active) with Dd2; 8.49 µM (active) with GB4; 11.2 µM (active) with ICS; 7.08 µM (active) with N140.

On to `CCCCCCCCCCOCC(O)CN` (configuration not stated), for which the Potency result in the test with CP315, in the test on CP329, in the test on DFO2036, with FAB9, in the test with HB3 and with JCK was “inactive” throughout. In addition, the Potency with DIV14 was 10.7 µM (active); in the test on Dd2 it was 12.6 µM (active); in the test on GB4, 9.53 µM (active); in the test with ICS, 11.2 µM (active).

Regarding `CCOc1ccc(Cc2nccc3cc(OCC)c(OCC)cc23)cc1OCC`, the Potency entry in the test on CP297, with CP305, in the test on CP315, in the test with CP325, in the test with DFO2036 and in the test on DIV14 was “inactive” each time. The Potency result in the test with DIV17, with Dd2, in the test on ECU, in the test on FAB9, in the test with ICS and in the test with N140 was “inactive” in each case. Moreover, the Potency entry with P93_24 was “inactive”. Besides, the Potency with JCK is 10 µM (active).

As for `CC(C)N=C(N)/N=C(\N)Nc1ccc(Cl)cc1`, the Potency entry in the test on DIV14 was “inactive”. In addition, the Potency in the test with Dd2 is 3.55 µM (active).

Regarding `c1ccc(CNCCNCc2ccccc2)cc1`, the Potency with CP297 is 12 µM (active); in the test on DIV14, 3.79 µM (active); in the test with DIV17 it was 6.01 µM (active); in the test with Dd2 it was 11.2 µM (active); in the test with ECU it was 11.2 µM (active). The Potency entry with CP315, in the test with CP329, in the test with FAB9, in the test with HB3 and in the test with JCK was “inactive” each time.

Turning to `C[C@@H]1C[C@H]2[C@@H]3CCC4=CC(=O)C=C[C@]4(C)[C@@]3(F)[C@@H](O)C[C@]2(C)[C@H]1C(=O)CO`, the Potency entry in the test with CP305, in the test with CP315, in the test on CP325, in the test on CP329, in the test on CP335 and in the test on DFO2036 was “inactive” in each case. The Potency entry in the test with Dd2, in the test with ECU, in the test with FAB9 and with JCK was “inactive” throughout. In the test on DIV14, the Potency is 13.5 µM (active).

As for `CN(C)CCOc1ccccc1Cc1ccccc1`, the Potency with CP297 is 4.26 µM (active); in the test with DFO2036 it was 6.31 µM (active); in the test with DIV14, 8.49 µM (active); with DIV17, 10.7 µM (active); with Dd2 it was 5.01 µM (active); in the test on N140, 4.47 µM (active). The Potency result with CP315, in the test with DIV30, in the test on FAB9 and with HB3 was “inactive” each time.

Regarding `C=C(CC)C(=O)c1ccc(OCC(=O)O)c(Cl)c1Cl`, the Potency result with CP297 and in the test with CP325 was “inactive” in each case. In addition, the Potency in the test on Dd2 is 11.2 µM (active); with ICS, 10 µM (active).

For the compound `CC(C)(Oc1ccc(Cl)cc1)C(=O)O`, the Potency result in the test with CP297, in the test with CP315, in the test with CP325, with CP329, in the test with DFO2036 and in the test with DIV14 was “inactive” throughout. For the same compound, the Potency result with DIV17, with DIV30, in the test with Dd2, in the test with ECU, in the test on FAB9 and in the test on GB4 was “inactive” in each case. Further, the Potency result with HB3, in the test on ICS, in the test with JCK, in the test on N140 and in the test on P93_24 was “inactive” in each case.

`Clc1ccc2c(c1)CCc1cccnc1C2=C1CCNCC1`: the Potency result in the test with DFO2036, in the test with FAB9, with HB3 and in the test on JCK was “inactive” in each case. The Potency is 7.57 µM (active) in the test with DIV14; 9.53 µM (active) with DIV17; 16.9 µM (active) with DIV30; 4.47 µM (active) in the test with Dd2; 11.2 µM (active) with ICS.

`CN1CCN(CCCN2c3ccccc3Sc3ccc(S(=O)(=O)N(C)C)cc32)CC1`: the Potency result in the test on CP315 and with CP329 was “inactive” throughout. For the same compound, the Potency is 4.55 µM (active) in the test with DIV14; 7.21 µM (active) in the test on DIV30; 3.55 µM (active) in the test with Dd2; 4.47 µM (active) with ECU; 1.41 µM (active) in the test with ICS; 3.16 µM (active) in the test on P93_24.
